Screening results (PubChem)
An excerpt weighted towards active compounds, which were near 1.4% of everything screened.
PrPC TRFRET = inhibitors of human cell surface prion protein PrPC, primary screen, cell-based, TR-FRET | Major prion protein (Homo sapiens), P04156 | TR-FRET read-out | inhibition, % at 13.8 µM | actives 0.43% (n = 370,000); in the data active means inhibition above about 24%; further: 0% = median of the test wells and 100% = reference compound wells
SARS 3CLpro inh = SARS-CoV 3CLpro protease inhibitors, primary screen, biochemical, quenched FRET. actives 0.14% (n = 290,000). Replicase polyprotein 1ab (Severe acute respiratory syndrome coronavirus), P0C6X7. recombinant SARS-CoV 3CLpro, quenched FRET peptide cleavage. inhibition, % at 6 µM. AID 1706, 2009; in the data active means inhibition above about 12%
PrP UTR inh = inhibition of PrP 5' UTR reporter expression | cell-based PrP 5' UTR mRNA reporter, plate reader | inhibition, % (concentration not given with the values) | actives 0.35% (n = 340,000); in the data active means inhibition above about 52%; further: 0 = median of the neutral control wells
BJeLR viability = MLPCN primary cell-based screen for lethality selective to Ras in HRASV12 cells | BJeLR (HRASV12) viability, CellTiter-Glo ATP luminescence, 48 h | actives 0.17% (n = 300,000) | AID 1554, 2009 | inhibition, % (no concentration beside the values); in the data active means inhibition above about 50%
RecA intein inh = Mtb RecA intein splicing inhibitors, primary screen, biochemical, fluorescence, HTS; Protein RecA (Mycobacterium tuberculosis (strain ATCC 25618 / H37Rv)), P9WHJ3; cell-free RecA intein splicing; inhibition, % (no concentration beside the values); actives 0.75% (n = 290,000); in the data active means inhibition above about 30%;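 further: 0% = vehicle wells and 100% = reference inhibitor control wells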
Target sequence (P9WHJ3 whole entry, looked up): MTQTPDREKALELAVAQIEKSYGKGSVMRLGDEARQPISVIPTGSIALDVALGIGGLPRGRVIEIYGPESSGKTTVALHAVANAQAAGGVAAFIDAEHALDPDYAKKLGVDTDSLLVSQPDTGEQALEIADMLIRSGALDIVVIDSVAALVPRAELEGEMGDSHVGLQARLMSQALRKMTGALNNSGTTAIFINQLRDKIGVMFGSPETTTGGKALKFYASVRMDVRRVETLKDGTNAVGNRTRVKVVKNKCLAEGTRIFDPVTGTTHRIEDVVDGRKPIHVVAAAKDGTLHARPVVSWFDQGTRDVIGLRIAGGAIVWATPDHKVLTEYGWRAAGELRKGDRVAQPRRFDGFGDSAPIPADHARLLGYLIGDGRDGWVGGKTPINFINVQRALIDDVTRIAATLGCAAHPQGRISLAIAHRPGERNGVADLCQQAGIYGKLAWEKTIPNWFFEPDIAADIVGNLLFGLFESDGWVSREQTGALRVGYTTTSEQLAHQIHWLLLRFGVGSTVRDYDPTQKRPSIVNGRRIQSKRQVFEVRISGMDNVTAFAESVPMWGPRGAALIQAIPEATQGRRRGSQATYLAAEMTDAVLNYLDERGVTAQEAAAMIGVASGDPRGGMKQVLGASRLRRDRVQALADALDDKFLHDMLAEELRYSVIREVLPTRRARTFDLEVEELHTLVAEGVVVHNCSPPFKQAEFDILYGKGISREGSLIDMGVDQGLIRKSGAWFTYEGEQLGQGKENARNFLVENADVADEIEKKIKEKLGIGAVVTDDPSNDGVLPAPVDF
Mtb hypoxia inh = PubChem AID 1159583; M. tuberculosis hypoxia-regulated fluorescent reporter, fluorescence; fluorescence inhibition, % (concentration not given with the values); actives 0.1% (n = 300,000); in the data active means fluorescence inhibition mostly above about 23%, no sharp cut-off; inactive means mostly below about 17%
Numbers without * were called inactive; . = not tested or not shown; ! = repeats disagree.

SMILES	PrPC TRFRET	SARS 3CLpro inh	PrP UTR inh	BJeLR viability	RecA intein inh	Mtb hypoxia inh
O=C1C(=O)c2ccc(-c3ccccc3)cc2-c2ccccc21	0	2	-36	110*	8	.
O=C1/C(=C/c2ccncc2)CCC/C1=C\c1ccncc1	-5	3	20	68*	7	.
CCCCOc1ccc(C2C3CN(C(=O)OCC)CC=C3C(C#N)=C(N)C2(C#N)C#N)cc1OC (stereo not given)	-1	-5	-44	-14	33*	1
CC(C)C[C@H](NC(=O)c1[nH]cnc1C(=O)N[C@@H](Cc1ccccc1)C(=O)OC(C)(C)C)C(=O)OCc1ccccc1	17	3	-5	9	1	.
O=C(NCc1cccnc1)c1ccc(NC(=O)c2ccc(Br)cc2)cc1	5	6	-10	78*	1	7
O=C(CCCCCCC(=O)Nc1ccccc1)NO	1	.	-79	72*	-1	13
CCN(CC)c1ccc(/C=N/Nc2nc3ccccc3[nH]2)c(O)c1	4	1	-4	60*	30	.
Cc1cc(NN=Cc2ccc(O)cc2)c2cccc(C)c2n1	.	.	.	.	.	18
O=C(O)c1ccc(C=NN=C2c3ccccc3-c3ccccc32)cc1	-5	.	-18	.	.	.
Cc1nc(N)nc(N)c1/C=C/C(C)(C)c1ccc(Cl)cc1	21	0	50	69*	8	.
CCN1CCN(CCNC(=O)c2ccc(/C=C3/Sc4ccccc4N(Cc4ccccc4C)C3=O)cc2)CC1	-17	-1	-8	76*	7	5
COCCCNC(=O)Cc1c(C)c2c(cc(C)c3c(C(C)(C)C)coc32)oc1=O	-2	0	12	66*	7	0
Cc1cccc(C)c1NC(=S)N=Nc1c(O)n(C)c2ccc(S(=O)(=O)N3CCOCC3)cc12	-7	-3	-20	-3	46*	5
O=C(COc1cccc2cccnc12)NN=Cc1ccc(O)cc1	.	.	.	.	.	3
Fc1cccc(CSc2nnc3c(n2)[nH]c2ccccc23)c1	-4	4	-66	16	1	-4
CCOC(=O)CCc1c(C)c2ccc(OCC(=O)N3CCOCC3)c(C)c2oc1=O	-5	-5	7	-2	-1	1
O=C(NCc1ccccc1)C1=CC(c2ccc3c(c2)OCO3)CC(OCc2ccc(CO)cc2)O1 (stereo not given)	.	.	.	.	.	18
O=C(COc1ccccc1)NN=Cc1ccc(O[C@@H]2O[C@H](CO)[C@@H](O)[C@H](O)[C@H]2O)cc1	.	.	.	.	.	-6
O=C(OCC(=O)c1ccc(Cl)s1)c1cncc(Br)c1	0	.	-7	.	.	29*
N#Cc1ccc(/C=C/C(=O)c2ccccc2)cc1	8	0	-27	28	6	36*
CCCCC(=O)O[C@]1(C(=O)CO)CCC2C3CCC4=CC(=O)CC[C@]4(C)C3C(O)C[C@@]21C (stereo not given in full)	.	.	.	.	.	-2
CN(C)C(=O)Oc1ccc(-c2nnco2)cc1	0	-3	-22	-4	-2	.
C/C=C/C=C\C(=O)Nc1cccc(C2=NOC3(C2)C[C@@H](C(N)=O)N(C(=O)c2cc([N+](=O)[O-])cc([N+](=O)[O-])c2C)C3)c1 (stereo not given in full)	-29	.	-14	-16	4	.
O=C(N/N=C/c1ccc[nH]1)c1ccc(COc2cccc3cccnc23)cc1	14	-2	-26	4	5	.
CCOc1ccc2c(c1)-c1c(ssc1=S)C(C)(C)N2C(=O)CSC1=NCCS1	-14	8	-16	-9	27	-5
CCOC(=O)C1C2COc3cc(OC)ccc3C2N2C(=O)c3cc(F)c(F)cc3NC(=O)[C@@]12C (stereo not given in full)	.	.	.	.	.	17
COC(=O)c1c(NC(=O)CN2C(=O)NC3(CCCCC3C)C2=O)sc2c1CCC2 (stereo not given)	4	.	-23	.	.	29*
